Compound activity deposited in PubChem BioAssay by several laboratories.
CYP2C19 inh = blockers of cytochrome P450 2C19 activity – biochemical, luminescence, ADME assay, primary screen | CYP2C19 Supersomes, luciferin-H EGE luminescence, 30 min | inhibition, % at 5 µM | actives 21% (n = 96,000);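 active means CYP2C19 inhibition above a set limit at 5 µM in the primary screen, cut at about 50% in these data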;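 further: plate controls were negative control wells for no effect and 2.5 mM tranylcypromine positive control for full effect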
PostGolgi ctrl = growth inhibition of yeast control strain, primary screen, counter-screen for post-Golgi transport modulator project; efflux-deficient yeast background strain, growth absorbance A615, 16 h; inhibition, % at 10 µM; actives 5% (n = 98,000); AID 738, 2007
PostGolgi yeast = phenotypic screen on post-Golgi transport, primary screen; inhibition, % at 10 µM; actives 0.9% (n = 98,000); AID 739, 2007; post-Golgi transport phenotypic cell assay;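 further: yeast cells grown in 1536-well plates; yeast grown about 18 h at 30C before absorbance read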
CYP2C9 act = human CYP2C9 activators, primary screen, biochemical, luminescence; recombinant CYP2C9, luciferin-H conversion; hits give high values; factor 1 = untreated enzyme, 0 = blocked; activation factor at 5 µM; actives 1.4% (n = 96,000); AID 1024, 2008;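 active means activation factor of 2 or more for CYP2C9 at a 5 µM dose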;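 further: 0 = sulfaphenazole-blocked wells and 1 = vehicle-only wells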
Target sequence (P11712 whole entry, looked up): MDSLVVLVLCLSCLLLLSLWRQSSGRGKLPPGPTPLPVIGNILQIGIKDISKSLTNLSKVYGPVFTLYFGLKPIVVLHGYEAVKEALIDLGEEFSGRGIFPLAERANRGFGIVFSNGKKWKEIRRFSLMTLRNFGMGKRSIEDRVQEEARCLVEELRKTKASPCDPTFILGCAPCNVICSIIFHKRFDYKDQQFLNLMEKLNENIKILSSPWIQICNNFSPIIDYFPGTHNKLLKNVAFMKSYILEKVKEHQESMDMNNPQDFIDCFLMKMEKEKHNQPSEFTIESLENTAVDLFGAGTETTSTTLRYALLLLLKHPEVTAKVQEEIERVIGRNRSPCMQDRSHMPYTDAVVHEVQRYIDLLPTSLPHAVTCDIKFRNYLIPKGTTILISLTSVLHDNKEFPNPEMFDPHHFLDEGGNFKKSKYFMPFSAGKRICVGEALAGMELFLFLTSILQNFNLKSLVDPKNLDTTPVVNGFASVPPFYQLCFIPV
CYP2C19 activ = human CYP2C19 activators, primary screen, biochemical, luminescence; activation factor at 5 µM; 96,000 tested, under 10 active; AID 1025, 2008; Cytochrome P450 2C19 (Homo sapiens), P33261; recombinant CYP2C19, luciferin-H EGE luminescence; hits give high values; 0 = fully inhibited enzyme, 1 = untreated enzyme;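 active means activation factor of at least 2 at 5 µM in the primary screen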;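 further: 0 = wells with 2.5 mM tranylcypromine and 1 = vehicle-only wells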
CYP2C9 inh = blockers of cytochrome P450 2C9 activity – biochemical, luminescence, ADME assay, primary screen. AID 777, 2007. actives 20% (n = 96,000). inhibition, % at 5 µM. CYP2C9 Supersomes, luciferin-H conversion;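 active means blocking of liver enzyme CYP2C9 beyond about 50% at 5 µM, limit read from the data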
Numbers without * were called inactive; . = no result shown. Shown are actives, neighbours in structure and some others; about 32% of the full set was active somewhere. Unless noted, no stated cut-off is given here; in the data, active means inhibition above about 30%; inactive means the rest.

SMILES	CYP2C19 inh	PostGolgi ctrl	PostGolgi yeast	CYP2C9 act	CYP2C19 activ	CYP2C9 inh
COC(=O)c1c(NC(=O)c2ccco2)sc2c1C(C(=O)OC)CC2 (stereo unspecified)	34	10	5	0.4	0.7	62*
Cc1cccc(-c2nsc(SCC(=O)Nc3nccs3)n2)c1	36	-1	-4	0.5	0.6	48
CCOc1ccc(-c2noc(-c3cccnc3)n2)cc1OC	21	9	17	1	0.8	3
O=C(CSc1nnnn1-c1ccccc1)NCc1cccs1	83*	5	8	0.9	0.2	7
CCc1c(O)nc(SC2CC(=O)N(c3ccccc3)C2=O)[nH]c1=O (stereo unspecified)	29	9	1	0.3	0.7	67*
Cc1ccc(S(=O)(=O)N(C)Cc2ccc(-c3nnco3)cc2)cc1	48	30	3	0.8	0.5	16
Cc1c(C(=O)OC2CCCC2C)[nH]c2c1C(=O)CCC2 (stereo unspecified)	5	19	1	0.5	1	54*
CC(C)n1nnc2ccccc2c1=O	3	6	10	1.2	1	-17
CC(C)C(C(=O)Nc1sc2c(c1C#N)CCCCC2)N1C(=O)c2ccccc2C1=O (stereo unspecified)	35	-2	0	0.4	0.7	64*
Cn1c(SCC(=O)c2ccccc2)nc2cccnc21	72*	28	5	0.6	0.3	43
COc1ccccc1NC(=O)Cn1c(CN2CCCCC2)nc2ccccc2c1=O	47	29	0	0.7	0.5	32
COc1ccc(C2=CC(c3sccc3C)n3nnnc3N2)cc1 (stereo unspecified)	82*	12	-6	0.1	0.2	91*
COC(=O)CNC(c1ccccc1)c1cc(Br)ccc1NC(=O)OCc1ccccc1 (stereo unspecified)	43	9	-6	0.3	0.6	74*
Cc1ccccc1OC(=O)n1c(=S)oc2cc(Cl)ccc21	7	4	2	0.5	0.9	48
CCn1cc(Cl)c(C(=O)Nc2nc3ccccc3n2CCN2CCCCC2)n1	0	0	3	1	1	4
CC1=Nc2cccc3cccc(c23)N1	1	3	-4	1	1	4
Cc1noc(C)c1COC(=O)CCc1nc2ccccc2c(=O)[nH]1	41	-2	-2	0.4	0.6	59*
CC(C(=O)N1c2ccc(F)cc2CCC1C)N1C(=O)c2ccccc2C1=O (stereo unspecified)	69*	1	2	0.5	0.3	45
[O-][N+]12CCN(CC1)c1ccccc12	5	-1	-5	0.9	0.9	10
CCOC(=O)C(NC=O)(NC(C)(C)C)C(=O)OCC	-1	12	-2	1	1	-3
Cc1ccc(-c2csc3ncn(CC(=O)N4CCOCC4)c(=O)c23)cc1	-18	-4	19	1.2	1.2	-23
COc1ccccc1NC(=O)N(C1CCCC1)C1CCN(C(C)=O)CC1	-6	14	-6	1.1	1.1	-6
Cc1ccc(C2=CC(c3ccc(N(C)C)cc3)n3nnnc3N2)cc1 (stereo unspecified)	78*	-2	6	0.3	0.2	65*
CCCn1c(SCC(=O)c2cc(OC)ccc2OC)nc2c1c(=O)n(C)c(=O)n2C	-7	.	.	1.1	1.1	-6
Cc1ccc(SCC(=O)Nc2ccccc2C(=O)O)cc1	34	5	3	0.2	0.7	85*
SMILES	CYP2C19 inh	PostGolgi ctrl	PostGolgi yeast	CYP2C9 act	CYP2C19 activ	CYP2C9 inh
CCOC(=O)C1=C(C)OC(N)=C(C#N)C1c1ccoc1 (stereo unspecified)	54*	14	16	0.8	0.5	16
CCOC(=O)CSc1nnc(-c2ccccc2NC(=O)c2ccccc2)o1	-12	-17	5	0.9	1.1	12
O=S(=O)(/C=C/c1ccccc1)N1CCN(c2ccc(F)cc2)CC1	20	3	-2	0.9	0.8	10
C=CCC(NCc1ccco1)c1ccc(OC)cc1OC (stereo unspecified)	27	-4	-3	0.9	0.7	9
Cn1c(=O)oc2cc(S(=O)(=O)NCCN3CCN(c4ccccc4)CC3)ccc21	8	7	2	1.2	0.9	-18
COc1ccc(/C=N/Nc2nccnc2Cl)cc1	77*	13	-3	0.6	0.2	37
CCCN(c1ccc(C(C)C)cc1)S(=O)(=O)c1c(C)noc1C	38	-7	23	0.2	0.6	82*
O=C(c1ccc(F)cc1)C1CCN(C(=O)c2ccncc2)CC1	98*	4	21	0	0	97*
O=C(C1CCCN(S(=O)(=O)Cc2ccccc2)C1)N1CCc2ccccc21 (stereo unspecified)	24	4	6	0.9	0.8	8
CC(C)N1C(=O)CCC1C(=O)NC1CCCC1 (stereo unspecified)	-2	-1	9	0.8	1	22
O=C(CSc1nnc2ccccn12)NCc1cccs1	16	-5	4	0.9	0.8	7
NC(=O)C1(N2CCCCC2)CCN(Cc2ccccc2Cl)CC1	80*	0	6	0.8	0.2	22
COc1cccc(NC(=O)COc2ccccc2C(N)=O)c1	38	6	12	0.8	0.6	20
CCOC(=O)CSc1cc(CS(=O)c2ccc(Cl)cc2)nc(-c2ccccc2)n1 (stereo unspecified)	100*	32*	20	0.1	0	85*
CCN(CCCNC(=O)C1CCN(S(=O)(=O)CC)CC1)c1ccccc1	17	9	-5	1.3	0.8	-33
O=C(COc1ccc(CO)cc1)Nc1ccc(F)cc1	52*	22	5	0.7	0.5	30
Cc1nc(NCCN2CCOCC2)c2oc3ccccc3c2n1	3	1	-13	1.1	1	-8
O=C(Nc1ccccc1)c1cccc(S(=O)(=O)NCc2ccco2)c1	51*	10	-2	0.5	0.5	51*
CCOc1cc(CNC(C)(C)CO)cc(Br)c1OCc1ccc(Cl)cc1Cl	1	91*	13	1	1	-2
CC(C)(C)C(=O)COC(=O)CNC(=O)c1ccc(Oc2ccccc2)cc1	22	0	6	0.5	0.8	53*
CCN(CC)c1ccc(-c2nn3c(-c4n[nH]c5c4CCC5)nnc3s2)cc1	12	43*	-3	0.8	0.9	21
COc1ccc(OC(C)=O)c(C2c3cc(OC)c(OC)cc3CCN2C(C)=O)c1 (stereo unspecified)	35	-2	-1	0.7	0.7	30
O=C(CN1CCOCC1)NCC12CC3CC(CC(C3)C1)C2	-2	37*	1	1	1	2
